Assay results from PubChem BioAssay (NCI).
“And” between values parts separate entries of the source, which are not always exact repeats. Identical values can stand only once. About 83,000 compounds went through this panel and 20% of them were active in at least one assay; those are over-represented in the sample as a whole.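 How to read the values: 0–100, growth inhibition (40 = 60% inhibited); 0, no net growth; -100 to 0, cell death (-40 = 40% of starting cells died; -100 = all dead).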 The source made the active and inactive calls. How the source made its calls: active means growth percent below 10; inactive means the rest.

What was measured:
Assay in all cases: NCI-60 one-dose screen, 48 h (100 = growth as untreated, 0 = no growth, -100 = all killed)
Conditions in all cases: 10 µM unless noted
[1] = tested on: NCI-H23 lung
[2] = tested on: NCI-H226 lung
[3] = tested on: NCI-H322M lung
[4] = tested on: HOP-62 NSCLC
[5] = tested on: NCI-H460 lung
[6] = tested on: HOP-92 NSCLC
[7] = tested on: NCI-H522 lung
[8] = tested on: A549/ATCC NSCLC
[9] = tested on: 786-0 renal
[10] = tested on: COLO 205 colon
[11] = tested on: DU-145 prostate
[12] = tested on: K-562 leukemia
[13] = tested on: MALME-3M melanoma
[14] = tested on: MDA-MB-231 breast
[15] = tested on: RXF 393 renal
[16] = tested on: SF-268 CNS
[17] = tested on: SF-295 CNS
[18] = tested on: SF-539 CNS
[19] = tested on: UACC-257 melanoma
[20] = tested on: M14 melanoma

Measured: growth

Cc1cc(N2CCN(CC(=O)Nc3ccc4c(ccn4Cc4ccccc4)c3)CC2)nc(N2CCCCCC2)n1
inactive: [1] 53.2% | [2] 57.4% | [3] 77.9% | [4] 59.8% | [5] 40% | [7] 62.4% | [8] 46.3% | [9] 79.4% | [10] 30.6% | [11] 71.5% | [12] 14.8% | [13] 18.2% | [14] 28.2% | [15] 28.7% | [16] 72.9% | [17] 44.4% | [18] 69.4% | [19] 42.8%
active: [6] 0.991% | [20] -7.84%

CC1=C2[C@@H](CC1)[C@]1(C)O[C@@](C(C)C)(C[C@H]1OC(=O)CO)[C@H]2OC(=O)C1CC1c1ccccc1 (stereo not given in full)
inactive: [1] 92.8% | [2] 78.2% | [3] 84.7% | [4] 82.4% | [5] 85.6% | [6] 87.3% | [7] 73.9% | [8] 73.9% | [9] 91.2% | [10] 107% | [11] 100% | [12] 67.7% | [13] 91.7% | [14] 89.7% | [15] 69.3% | [16] 76.2% | [17] 67.4% | [18] 101% | [19] 88.8% | [20] 88.3%

N#CC(Cc1cccc2ccccc12)c1cc2ccccc2[nH]1 (stereo not given)
inactive: [1] 85% | [2] 83.1% | [3] 84.8% | [4] 78.4% | [5] 99.8% | [6] 55.6% | [7] 75.5% | [8] 89.5% | [9] 95.3% | [10] 105% | [11] 103% | [12] 86.6% | [13] 81.9% | [14] 81.4% | [15] 87.8% | [16] 89.3% | [17] 95.9% | [18] 102% | [19] 93.9% | [20] 82.6%

O=C(Nc1ccc(Cl)c(Cl)c1)Nc1ccc(Cl)c(Cl)c1
-88.2% (active) and 58.8% (inactive): [15]
-91.1% (active) and 24.1% (inactive): [14]
-93.6% (active) and 19.2% (inactive): [3]
-63% (active) and 17.6% (inactive): [8]
-85.7% (active) and 33.4% (inactive): [20]
active: [1] -36.5% and 4.84% | [5] -63.6% and 4.34% | [6] -86.2% and -5.71% | [7] -83.9% and 6.21% | [13] -16.1% | [17] -11.8%
-33.4% (active) and 12.4% (inactive): [12]
-83.4% (active) and 40.8% (inactive): [4]
-86.9% (active) and 17.1% (inactive): [10]
-81.9% (active) and 50% (inactive): [19]
-83.3% (active) and 51.1% (inactive): [18]
-80.7% (active) and 31.9% (inactive): [16]
-63.1% (active) and 20.4% (inactive): [9]
-94.8% (active) and 21.1% (inactive): [11]
inactive: [2] 23.7%

C=C1CC[C@@H]2[C@](C)(COC(C)=O)[C@H](OC(C)=O)CC[C@@]2(C)[C@@H]1CC(Nc1ccc(S(=O)(=O)Nc2nccs2)cc1)C1=CCOC1=O (stereo not given in full)
inactive: [1] 38.1% | [3] 59.9% | [4] 120% | [5] 29.5% | [6] 54% | [8] 43.7% | [11] 22.3% | [16] 21.3% | [17] 73% | [19] 22.4%
active: [2] -14% | [7] -61.9% | [9] 6.27% | [10] -24.6% | [12] 3.4% | [13] 0.4% | [14] 5.69% | [15] -50.6% | [18] -67.1% | [20] 8.12%

CCCN1C(=O)/C(=c2\sc3n(c2=O)C2C(NN=3)N(CC)C(=O)N2CC)c2ccccc21 (stereo not given)
inactive: [1] 37.8% | [2] 57.1% | [3] 53.1% | [4] 45.8% | [6] 67.7% | [8] 26.2% | [9] 36.5% | [10] 17.5% | [11] 13.6% | [13] 45.4% | [14] 13.9% | [15] 17.3% | [16] 58.7% | [19] 24.5% | [20] 17.5%
active: [5] 5.57% | [7] 1.15% | [12] 9.52% | [17] 7.46% | [18] -17%

Cc1nc2sc(C(=O)Nc3cccc4ccccc34)c(N)c2cc1C(=O)/C=C/c1ccccc1
active: [1] 9.08% | [2] -59.4% | [4] -21.1% | [5] -34.2% | [7] -33.4% | [9] -55.5% | [10] -15% | [11] -3.16% | [14] -16.2% | [15] -87.2% | [16] 9.83% | [17] -30.7% | [18] -20.1% | [20] -15.3%
inactive: [3] 24% | [6] 28.3% | [8] 12.9% | [12] 12% | [13] 34% | [19] 68.9%

Cc1cccc(Cc2cnc(NC(=O)CCCOc3ccc(Cl)cc3)s2)c1
active: [5] 9.65% | [15] 4.99% | [18] 8.78% | [20] -1.79%
inactive: [1] 54% | [2] 53.8% | [3] 44.7% | [4] 28.7% | [6] 52.2% | [7] 42.5% | [8] 10.7% | [9] 11% | [10] 15.2% | [11] 24.2% | [12] 25.8% | [13] 32.5% | [14] 42.4% | [16] 50.2% | [17] 12.6% | [19] 23%

COc1nc(=O)n(C2C=CC(=O)O2)cc1F (stereo not given)
inactive: [1] 102% | [2] 106% | [3] 102% | [4] 110% | [5] 110% | [6] 87.8% | [7] 39.1% | [8] 123% | [9] 92.5% | [10] 46.5% | [11] 81.1% | [12] 40.8% | [13] 45.5% | [14] 100% | [15] 80.7% | [16] 85.7% | [17] 98.2% | [18] 99.1% | [19] 88.8% | [20] 69.9%

Cc1cnc(C(=O)NNc2nc3sc4c(c3c(=O)[nH]2)C(C)CCC4)cn1 (stereo not given)
active: [2] -8.7% | [4] 8.82% | [5] 5.04% | [15] 6.15% | [19] 1.78% | [20] 0.29%
inactive: [1] 22.9% | [3] 25.3% | [6] 43.6% | [7] 26.1% | [8] 12.3% | [9] 11.2% | [10] 11.2% | [11] 22.6% | [12] 14% | [13] 15.9% | [14] 42.8% | [16] 16.7% | [17] 23.4% | [18] 10.1%

COc1c(O)c(O)cc2c3c(oc12)CC(c1ccc2c(c1)OCO2)CC3=O (stereo not given)
inactive: [1] 69.4% | [2] 80% | [3] 73.2% | [4] 71.4% | [5] 25% | [6] 71.7% | [7] 54.2% | [8] 60.7% | [9] 52.1% | [10] 119% | [11] 68.8% | [12] 17.2% | [13] 95.7% | [14] 70.5% | [15] 105% | [16] 53.9% | [17] 101% | [18] 67.6% | [19] 55.3% | [20] 23.3%

CCCCn1c(C(=O)c2c[nH]c3ccccc23)n[nH]c1=S
inactive: [1] 92.6% | [2] 92.5% | [3] 96.7% | [4] 86% | [5] 98.7% | [6] 89.4% | [7] 83.3% | [8] 92.3% | [9] 102% | [10] 106% | [11] 104% | [12] 76.1% | [13] 111% | [14] 96.4% | [15] 107% | [16] 96.9% | [17] 103% | [18] 102% | [19] 94.8% | [20] 92.4%

NC(=O)c1c(NC(=O)/C=C/c2cccs2)sc2c1CCC(=O)C2
active: [7] -4.08%
inactive: [1] 17.4% | [2] 68.5% | [3] 101% | [4] 87.3% | [5] 58% | [6] 42.4% | [8] 74.9% | [9] 70.2% | [10] 55.5% | [11] 81.6% | [12] 14.3% | [13] 75.1% | [14] 24.6% | [15] 26.9% | [16] 22.5% | [17] 80.9% | [18] 16.3% | [19] 70.7% | [20] 24.8%

CN1C(=O)/C(=C/c2ccc(C(=O)Nc3ncc(Cc4ccccc4Cl)s3)cc2)SC1=S
inactive: [1] 94.6% | [2] 81.4% | [3] 72.2% | [4] 74.2% | [5] 79.5% | [6] 75.1% | [7] 64.2% | [8] 72.2% | [9] 87.9% | [10] 86.2% | [11] 73% | [12] 71.8% | [13] 62.2% | [14] 56.7% | [15] 69.1% | [16] 80.9% | [17] 58.4% | [18] 77% | [19] 89.3% | [20] 42.1%
